In the supplement of paper PMC13380429 one finds morphology score and SARS-CoV-2 infection rate data, which are given here for ten compounds.

Test [1] concerns Vero E6 infected with SARS-CoV-2. The experiment in a line: morphology score (similarity to uninfected cells); higher = more like uninfected cells. Particulars: 24 h.
The test system is the same in test [2]. Briefly: SARS-CoV-2 infection rate relative to infected DMSO; higher = more infection, active = 60 or less. Particulars: 24 h.

The compound `c1ccc2c(Cc3c[nH]c4ccccc34)c[nH]c2c1` [3,3'-diindolylmethane] (10 µM) returned a morphology score in test [1] of 0.0838. Further, the SARS-CoV-2 infection rate in test [2] was 113% (inactive).

Take `Cc1nccn1CC1CCc2c(c3ccccc3n2C)C1=O` (stereo not given) [ondansetron] (10 µM): in test [1], the morphology score turned out to be 0.253. The SARS-CoV-2 infection rate in test [2] was 90% (inactive).

Compound `O=[N+]([O-])/C=C/c1ccc2c(c1)OCO2` [3,4-methylenedioxy-beta-nitrostyrene] (10 µM) gave a morphology score in test [1] of 0.58. For the same compound, the SARS-CoV-2 infection rate in test [2] was 41% (active).

For the compound `Cc1c(N(C)CS(=O)(=O)O)c(=O)n(-c2ccccc2)n1C` [metamizole] (10 µM), in test [1], the morphology score was found to be 0.141. Further, the SARS-CoV-2 infection rate in test [2] was 93.5% (inactive).

In test [1], `CN(C)CC/C=C1/c2ccccc2COc2ccccc21` [doxepin] (10 µM) had a morphology score of 0.0537. The SARS-CoV-2 infection rate in test [2] was 105% (inactive).

`Cc1ccc(S(=O)(=O)c2ccc([N+](=O)[O-])o2)cc1` (0.833333 µM): in test [1], the morphology score was determined as 0.215. Further, the SARS-CoV-2 infection rate in test [2] was 68% (inactive).

Compound `O=C1NCN(c2ccccc2)C12CCN(CC1COc3ccccc3O1)CC2` (stereo not given) [spiroxatrine] (10 µM) gave a morphology score in test [1] of -0.179. Also, the SARS-CoV-2 infection rate in test [2] is 114% (inactive).

As to `N[C@@H]1CONC1=O` [cycloserine-(D)] (10 µM), in test [1], the morphology score came out at 0.0631. Besides, the SARS-CoV-2 infection rate in test [2] was 92.5% (inactive).

Turning to `CC(=C(CCOC(=O)C(C)C)SSC(CCOC(=O)C(C)C)=C(C)N(C=O)Cc1cnc(C)nc1N)N(C=O)Cc1cnc(C)nc1N` (stereo in doubt) [sulbutiamine] (10 µM), in test [1], the morphology score was found to be 0.0249. Further, the SARS-CoV-2 infection rate in test [2] was 100% (inactive).

In test [1], `CCC(CC)COC(=O)[C@H](C)N[P@](=O)(OC[C@H]1O[C@@](C#N)(c2ccc3c(N)ncnn23)[C@H](O)[C@@H]1O)Oc1ccccc1` [Remdesivir] (10 µM) had a morphology score of 0.761. The SARS-CoV-2 infection rate in test [2] was 26% (active).
